Screens from PubChem.
SW480 rereplic = induces DNA re-replication in SW480 colon adenocarcinoma cells; SW480 DNA re-replication, Hoechst DNA content imaging, 48 h; Potency, µM (titrated, usually from 46.1 µM), for inactives: at the top dose re-replication activation, usual class: activators; hit rate 1.8% among 340,000; note: % of control where 0% means no effect; nearly all actives have a fitted effect of over 55% in size
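First, 250 cells per well were seeded. Next, compound or vehicle (23 nL) was pinned in, plates sat 48 hr at 37 C. Finally Hoechst was added for 40 min before fluorescence scanning.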
MCF10A rerep = inducers of DNA re-replication in MCF 10A breast cells. AID 624296. Potency, µM (highest dose often 46.1 µM), without a hit: top-dose activity, positive = re-replication, hits mostly activators. MCF 10A DNA re-replication, Hoechst nuclear intensity, 48 h. hit rate 2.9% among 350,000; note: % of control where 0% means no effect; nearly all actives have a fitted effect of over 50% in size
ELG1 DNA repair = ELG1-dependent DNA repair inhibition; HEK293T ELG1-luciferase reporter, luminescence, 16 h; DNA damage induced by 5-fluorouridine; AID 504467; hit rate 2.3% among 330,000; Potency, µM (doses to about 46.1 µM), without a hit: at the highest dose activity change, negative = inhibition, most hits filed as inhibitors; note: % is set by controls: 0 for no effect and ±100 for the full control effect; nearly all actives have a fitted effect of over 55% in size
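Reporter activity after DNA damage by 5-fluorouridine is monitored. Compound-treated cells incubate 16 hr at 37 °C, then ONE-Glo is added for 30 min before luminescence reading.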
VP16 counter = counter-screen for ROR gamma inhibitors: Gal4-VP16 reporter; Drosophila S2 Gal4-VP16 UAS-luciferase, luminescence, 20 h; Potency, µM (titrated, usually from 53.6 µM), without a hit: at the top dose activity, negative = inhibition, actives largely listed as inhibitors; hit rate 3.5% among 310,000; AID 2546;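 note: Gal4-VP16 expression switched on by copper sulfate through the metallothionein promoter; % is set by controls: 0 for no effect and ±100 for the full control effect; nearly all actives have a fitted effect of over 50% in size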
RORg inh = ROR gamma (mouse) transcription inhibition | Potency, µM (top dose mostly 53.6 µM), for inactives: at the highest dose activity change, negative = inhibition, most hits filed as inhibitors | P51450 | Drosophila S2 Gal4-RORgamma UAS-luciferase reporter, 20 h | hit rate 5.4% among 310,000; note: % is set by controls: 0 for no effect and ±100 for the full control effect; nearly all actives have a fitted effect of over 60% in size
Target sequence (P51450 whole entry, looked up, the tested form may be a part): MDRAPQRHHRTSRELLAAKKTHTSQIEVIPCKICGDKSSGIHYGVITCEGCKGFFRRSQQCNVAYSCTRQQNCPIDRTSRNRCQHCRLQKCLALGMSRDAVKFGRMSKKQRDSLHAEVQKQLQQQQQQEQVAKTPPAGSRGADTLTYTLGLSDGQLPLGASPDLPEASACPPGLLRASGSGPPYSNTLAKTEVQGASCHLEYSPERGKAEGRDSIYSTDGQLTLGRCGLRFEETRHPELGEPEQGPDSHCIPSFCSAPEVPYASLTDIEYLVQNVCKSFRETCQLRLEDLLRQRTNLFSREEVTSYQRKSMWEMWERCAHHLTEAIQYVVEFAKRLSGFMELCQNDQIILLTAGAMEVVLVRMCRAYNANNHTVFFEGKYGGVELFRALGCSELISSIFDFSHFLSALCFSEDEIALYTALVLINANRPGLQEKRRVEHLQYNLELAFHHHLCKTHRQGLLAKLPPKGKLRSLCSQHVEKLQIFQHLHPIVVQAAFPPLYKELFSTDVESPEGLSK
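Schneider cells (Drosophila), stable Gal4 DBD–ROR gamma + UAS-luc; 1 hr cmpd preincubation; Cu2+ induction 700 uM final; 20 hr ambient; luminescence.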
* hit, by the source's call; ? = inconclusive; · = no result given; [ ] = remark or other dose. A selection: hits, their analogues and other compounds. The true share with any hit is near 10%. Calls come from the whole dose curve; as a rule, active = well fitted curve in the direction sought with a large enough effect; inconclusive = small, poorly fitted or top-dose-only effect, or another doubt; inactive = no such curve, though single readings can be large; an effect the other way counts as inactive or inconclusive. Potency is the fitted concentration of half-maximal effect.

SMILES | SW480 rereplic | MCF10A rerep | ELG1 DNA repair | VP16 counter | RORg inh
Cc1cccc(-c2cc3nc4c(c(N5CCCC(O)C5)n3n2)CCC4)c1 (stereo unspecified) | 7% | 4% | 16µM* | -2% | -4%
Cc1nsc(N)c1C(=O)O | 6% | 7% | ? | -8% | 16%
S=c1nc(-c2ccccc2)n(Cc2ccco2)c2c1CCCC2 | · | · | -2% | ? | 18µM*
Cc1nn(C)c(C)c1CN(C)S(=O)(=O)c1ccc(F)cc1 | -4% | 3% | ? | ? | ?
O=C1C=CCC(/C=C/c2ccccc2)O1 (stereo unspecified) | 16µM* | 15µM* | 18µM* | ? | ?
O=C1CCC/C(=N\NC(=O)c2ccc(COc3ccccc3-c3ccccc3)cc2)C1 | 100% | 9.2µM* | -4% | 3% | ?
COc1cc(Br)c(/C=C/c2ccc3cccc(O)c3n2)cc1OC | -15% | 0% | ? | 3.2µM* | 2.8µM*
CCOC(=O)c1c(C)nc2c(c1C)/C(=N/O)CC(C)(C)C2 | 7% | 1% | 18µM* | -8% | 15%
CC(C)n1nc(C(=O)Nc2nc3ccccc3[nH]2)c2ccccc2c1=O | -1% | ? | ? | ? | 1.8µM*
CCCC(=O)NC(=S)Nc1cccc(NC(=O)c2ccccc2Cl)c1 | 1% | 6% | ? | ? | ?
S=C(NC1CC1)N1CCN(c2ccc(Cl)cc2)CC1 | -3% | 7% | 3% | 10% | -37%
N#Cc1ccc(CN2CC3(CCN(C(=O)c4csnn4)CC3)C2)cc1 | · | · | · | 5% | -7%
COc1ccc(Nc2nc(C(C)(C)C)nc3c2nnn3Cc2ccccc2Cl)cc1OC | -1% | ? | · | · | ·
O=C(Oc1cc2oc(=O)cc(-c3ccccc3)c2cc1Cl)C1CCCCC1 | ? | ? | 16µM* | -11% | -10%
Cc1cccc(-c2cc(C(=O)N3CCCc4ccccc43)c3ccccc3n2)c1 | -1% | 10% | 7.3µM* | -16% | -15%
C/C=C/c1ccc(O)c(OC)c1 | -1% | 8% | 6% | 2% | -3%[10 µM]
Cc1sc(NC(=O)CSc2ncn(-c3ccccc3)n2)nc1-c1ccccc1 | 1% | 13% | ? | ? | ?
CC(C)N(Cc1ccccc1)S(=O)(=O)c1ccc2c(c1)NC(=O)CO2 | -1% | 4% | 17% | 15% | -20%
COc1ccc(Cl)cc1NC(=S)Nc1cccc(C)c1 | 1% | -9% | 1% | ? | 11µM*
CC(C)C[C@@H](CN)NC(=O)c1nc[nH]c1C(=O)N[C@@H](C)C(=O)CNC[C@H](CC(C)C)NC(=O)c1nc[nH]c1C(=O)N[C@@H](Cc1ccccc1)C(=O)O | -9% | -1% | · | · | ·
CCCN(CCC)C(=O)c1cc2c(=O)n3cccc(C)c3nc2s1 | 19% | ? | -9% | 6% | 37%
CC(C)c1ccc(-c2nnn(CCC(=O)O)n2)cc1 | -4% | 13% | 22% | ? | 0.4µM*
O=[N+]([O-])c1cc(/C=N/NC(=S)Nc2ccccc2Cl)ccc1Cl | 5% | ? | 0% | 3.5µM* | 3.2µM*
O=C(ONC1=NCCCCC1)c1cccc([N+](=O)[O-])c1 | 1% | -1% | 9% | -27% | 7.1µM*
COC(=O)CSc1nc2ccccc2nc1SCC(=O)OC | 18µM* | 23µM* | 11% | -9% | -15%
SMILES | SW480 rereplic | MCF10A rerep | ELG1 DNA repair | VP16 counter | RORg inh
CCNS(=O)(=O)c1ccc(NC(=S)NCc2ccco2)cc1 | 3% | 1% | 5% | -11% | 15%
c1ccc(OCc2nnc(-c3ccccc3)o2)cc1 | -13% | -4% | ? | 5% | 5%
Cc1cc(C)c2c(n1)nn1c(NCCCN(C)C)cc(C)nc21 | 21µM* | ? | 21% | -1% | ?
COc1cccc(N2CC(O)=C(c3nc4ccccc4s3)C2=N)c1 | 3.7µM* | ? | ? | 10% | -36%
CN(c1ccc(OC(=O)CN2C(=O)NC3(CCCC3)C2=O)cc1)S(=O)(=O)c1ccccc1 | 3% | -1% | 12% | · | ·
CN1/C(=C\C=N\NC(=O)c2ccc(O)cc2)C(C)(C)c2ccccc21 | -1% | 29% | ? | 2.5µM* | 4.5µM*
CCCn1nc(NC(=O)c2cccs2)c2cc3cccc(C)c3nc21 | ? | 21µM* | ? | -1% | ?
Clc1ccccc1/C=N/NC1=Nc2cccc3cccc1c23 | ? | ? | ? | ? | 0.28µM*
CCOC(=O)/C(C#N)=C/c1cc2ccccc2nc1N1CCCCC1 | 12% | 18% | 7% | 13% | ?
COc1ccc(-c2cc(C(=O)OCc3ccccn3)c3ccccc3n2)cc1 | 13µM* | ? | ? | -8% | -9%
O=C(Nc1nccs1)c1ccc(S(=O)(=O)NCc2cccs2)cc1 | 28% | ? | 18µM* | ? | ?
c1ccc(CNc2nc3ccccc3n2CCN2CCOCC2)nc1 | ? | 23µM* | 5% | -5% | 3%
COc1ccc(CC(=O)N2N=C(C)CC2(O)c2cccnc2)cc1OC (stereo unspecified) | -2% | 3% | 3% | ? | 11µM*
O=C(CCCN1C(=O)C(c2ccccc2)Oc2cccnc21)NCc1ccc(F)cc1 (stereo unspecified) | ? | -1% | -2% | -4% | -5%
CC1CCN(S(=O)(=O)c2ccc(NC(=O)CN3CCCCCC3)cc2)CC1 | ? | ? | -20% | -3% | -1%
CCCS(=O)(=O)c1nc(C)cc(C)c1S(C)(=O)=O | 2% | -3% | 3% | -12% | -12%
O=C(NCCN1C(=O)S/C(=C/c2ccccc2)C1=O)C1CC(=O)N(Cc2ccccc2)C1 (stereo unspecified) | 4% | 9% | -16% | · | ·
Cc1cccc(C)c1NC(=S)NCc1ccncc1 | -6% | -31% | -8% | -3% | -6%
Cc1c(C(=O)N/N=C/c2ccccc2)[nH]c2ccc(Cl)cc12 | 21µM* | 15µM* | 10% | ? | 18µM*
O=C(Nc1ccc2nc3n(c(=O)c2c1)CCCC3)c1ccccc1F | -22% | 0% | ? | -3% | -13%
